Measurements from the supplement of paper PMC13380429.

Test system: Vero E6 infected with SARS-CoV-2
Experiment: inhibition of SARS-CoV-2 cytopathic effect; higher = more antiviral protection, active = above 15
Details: 48 h

Measured: inhibition of SARS-CoV-2 cytopathic effect

CCOc1c(N2CCOCC2)cnn(C)c1=O [emorfazone]
inactive: 1 nM -7.19% | 8.33 nM -6.29% | 100 nM -2.95% | 833.33 nM -0.94% | 10000 nM 0.67%

O=C(NCCN1CCC2(CC1)C(=O)NCN2c1cccc(F)c1)c1ccc(F)c(F)c1
active: 10000 nM 22%
inactive: 1 nM 3.32% | 8.33 nM 2.54% | 100 nM 0.98% | 833.33 nM 1.22%

Fc1ccccc1CNCc1ccc(-c2ccnc3[nH]ccc23)cc1
inactive: 1 nM 4.68% | 8.33 nM 2.19% | 100 nM 0.04% | 833.33 nM -1.5% | 10000 nM -7.9%

O=C(NCC1(N2CCN(c3ccccc3)CC2)CCOCC1)c1cccnc1Sc1ccccc1
inactive: 1 nM -0.72% | 8.33 nM 1.47% | 100 nM 1% | 833.33 nM -2.18% | 10000 nM 0.86%

COc1ccc(Cl)cc1C(=O)NCCc1ccc(C(=O)O)cc1 [meglitinide]
inactive: 1 nM 2.2% | 8.33 nM 0.5% | 100 nM 1.3% | 833.33 nM 0.11% | 10000 nM 1.33%

Cc1ccc(S(N)(=O)=O)cc1 [para-toluenesulfonamide]
inactive: 1 nM 3.73% | 8.33 nM 1.88% | 100 nM 1.14% | 833.33 nM 0.12% | 10000 nM -5.38%

CC(=O)OCC(=O)[C@@]1(O)CC[C@H]2[C@@H]3CCC4=CC(=O)CC[C@]4(C)[C@H]3[C@@H](O)C[C@@]21C [hydrocortisone-acetate]
inactive: 1 nM -3.27% | 8.33 nM -0.84% | 100 nM 0.23% | 833.33 nM -1.92% | 10000 nM -0.4%
